Bioassay records deposited in PubChem by National Center for Advancing Translational Sciences (NCATS).
A selection: hits, their analogues and other compounds. The true share with any hit is near 7.3%.
ELG1 genotoxic: genotoxicity induction in ELG1-luciferase HEK293T cells; HEK293T ELG1-luciferase reporter, luminescence, 16 h; Potency, µM (doses to about 46 µM), for the others: at the highest dose activity change, positive = activation, most hits filed as activators; 330,000 tested, 1.3% active; AID 504466; note: % of control where 0% means no effect; nearly all actives have a fitted effect of over 60% in size
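Reporter readout depends on ELG1 protein level, which increases with genetic stress. After 16 hr compound exposure at 37 °C, luciferase activity was quantified using ONE-Glo.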
KinaseGlo FLuc: Kinase-Glo luciferase inhibition (counter-screen); 200,000 tested, 0.28% active; Potency, µM (highest dose often 38.3 µM), for inactives: at the highest dose activity change, negative = inhibition, hits mostly inhibitors; Kinase-Glo luciferase, ATP luminescence, 8 min; AID 1379; note: % is set by controls: 0 for no effect and ±100 for the full control effect; nearly all actives have a fitted effect of over 60% in size
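Luminescence was the read-out, taken after 8-minute incubation at ambient temperature. Luciferase turned over luciferin with 10 uM ATP in imidazole pH 7.2 buffer containing KCl, MgCl2, Tween 20 and BSA.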
FLuc counter: counter-screen for miR-21 project: firefly luciferase inhibitors or activators; P08659; purified FLuc, Km substrates, luminescence inhibition; 360,000 tested, 6.9% active; Potency, µM (highest dose often 57.5 µM), inactives show top-dose activity change, negative = inhibition, hits mostly inhibitors;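 note: plate controls were vehicle for no effect and reference inhibitor for full effect; nearly all actives have a fitted effect of over 55% in size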
Target sequence (P08659 whole entry, looked up): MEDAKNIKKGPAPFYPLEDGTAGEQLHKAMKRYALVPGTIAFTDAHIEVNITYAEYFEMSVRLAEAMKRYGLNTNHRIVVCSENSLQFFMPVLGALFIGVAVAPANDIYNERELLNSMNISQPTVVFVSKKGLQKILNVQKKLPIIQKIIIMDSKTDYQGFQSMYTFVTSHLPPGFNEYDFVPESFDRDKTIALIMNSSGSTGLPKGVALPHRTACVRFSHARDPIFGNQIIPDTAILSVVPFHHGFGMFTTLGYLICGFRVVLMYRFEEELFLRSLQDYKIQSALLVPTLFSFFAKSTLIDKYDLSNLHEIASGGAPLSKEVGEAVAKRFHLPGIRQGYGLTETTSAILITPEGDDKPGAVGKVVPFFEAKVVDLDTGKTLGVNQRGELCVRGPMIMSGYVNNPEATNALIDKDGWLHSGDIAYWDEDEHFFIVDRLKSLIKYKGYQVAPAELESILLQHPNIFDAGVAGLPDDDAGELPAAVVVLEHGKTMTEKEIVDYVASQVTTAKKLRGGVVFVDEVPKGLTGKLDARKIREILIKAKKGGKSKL
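Purified P. pyralis luciferase, 10 nM final, with Km-level 10 uM D-luciferin and 10 uM ATP in 50 mM Tris acetate pH 7.5, 10 mM Mg acetate, 0.01% Tween-20, 0.05% BSA; 6-point qHTS titration about 60 µM downward; luminescence read.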
Rab9 promoter act: activates the Rab9 promoter; 320,000 tested, 2.8% active; AID 485297; Potency, µM (top dose mostly 9.22 µM), for the others: top-dose activation, negative = inhibition, usual class: activators; Huh7 Rab9 promoter-luciferase reporter, luminescence, 24 h; note: % of control where 0% means no effect; nearly all actives have a fitted effect of over 60% in size
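Luciferase signal after 10 min detection reagent at ambient indicates Rab9 promoter upregulation; stably transfected Huh7 cells were treated 24 h with compound in DMSO at 37 °C, 5% CO2.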
SMN2 splice up: enhancers of SMN2 splice variant expression. HEK293 SMN2-luciferase splicing reporter, luminescence, 30-36 h. Potency, µM (series often up to 46.1 µM), for the others: top-dose activity change, positive = activation, most hits filed as activators. 210,000 tested, 2.8% active. AID 1458; note: % of control where 0% means no effect; nearly all actives have a fitted effect of over 55% in size
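qHTS luciferase splicing reporter: luminescence rises when SMN2 exon 7 is included in transfected HEK293 cells. Compound exposure lasted 30-36 h at 37C, with 4.5 mM final sodium butyrate as control, followed by a ONE-Glo read.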
NPC1 prom act: activates the NPC1 promoter. Huh7 NPC1 promoter luciferase reporter, 24 h. Potency, µM (doses to about 9.22 µM), without a hit: at the highest dose activation, most hits filed as activators. 320,000 tested, 2.4% active; note: % of control where 0% means no effect; nearly all actives have a fitted effect of over 60% in size
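Huh7 reporter cells (NPC1 promoter driving luciferase) are dosed with compound for 24 h at 37 °C, 5% CO2; luciferase detection reagent is then added and luminescence measured after 10 min at ambient temperature.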
Starred values were filed as active, the others as inactive. Calls come from the whole dose curve; as a rule, active = well fitted curve in the direction sought with a large enough effect; inconclusive = small, poorly fitted or top-dose-only effect, or another doubt; inactive = no such curve, though single readings can be large; an effect the other way counts as inactive or inconclusive. Potency is the fitted concentration of half-maximal effect.

Cc1cc(C)cc(Oc2ccc(N)cc2)c1 was read as ELG1 genotoxic 21.9%, KinaseGlo FLuc 1.0%, FLuc counter -8.2%, Rab9 promoter act -1.2%, SMN2 splice up 12.6µM* and NPC1 prom act 1.1%.
N#C/C(=C\c1ccc[nH]1)C(=O)NCC1CCCO1 (stereo unspecified) was read as ELG1 genotoxic 4.4%, FLuc counter -13.0%, Rab9 promoter act 19.5% and NPC1 prom act 2.4%.
For Cc1ccccc1OCC(=O)Nc1cccc(S(=O)(=O)NC2=NCCCCC2)c1 the results were ELG1 genotoxic 25.9%, FLuc counter 16.9µM*, Rab9 promoter act 1.2% and NPC1 prom act -1.5%.
`CC/C(=N\NC(=O)c1cc(C2CC2)[nH]n1)c1ccccc1` gave ELG1 genotoxic inconclusive, FLuc counter 13.5µM*, Rab9 promoter act inconclusive and NPC1 prom act 3.55µM*.
Cc1ccnc(NC(=O)c2cccc(S(=O)(=O)N3CCCc4ccccc43)c2)c1 was read as ELG1 genotoxic 7.3µM*, FLuc counter 4.78µM*, Rab9 promoter act 0.1% and NPC1 prom act 0.1%.
Screening CCN(CC)C(=O)c1sc2c(c1C)c(=O)n(-c1ccc(C)c(C)c1)c(=O)n2CC(=O)Nc1ccc(F)cc1 returned FLuc counter -5.3%.
Screening CCOc1ccc(C(=O)Nc2ccc3nc(SCC(=O)N4CCOCC4)sc3c2)cc1 returned FLuc counter -17.9%.
Screening Cc1ccc(NC(=O)CSc2nc3c(c(=O)[nH]2)CCC3)cc1Cl returned FLuc counter -7.4%.
OCCNc1nc(Nc2ccccc2)nc2ccccc12 was read as ELG1 genotoxic -4.8%, KinaseGlo FLuc 0.3%, FLuc counter inconclusive, Rab9 promoter act -3.0%, SMN2 splice up -34.4% and NPC1 prom act -8.0%.
N#C/C(=C\c1ccc(N2CCOCC2)o1)c1ccccc1 was read as ELG1 genotoxic inconclusive, KinaseGlo FLuc 0.3%, FLuc counter 2.13µM*, Rab9 promoter act inconclusive, SMN2 splice up 12.6µM* and NPC1 prom act inconclusive.
Screening CCC(=O)c1ccc(OCC(=O)OCC(=O)c2cc(C)n(CC3CCCO3)c2C)cc1 (stereo unspecified) returned ELG1 genotoxic -0.1%, FLuc counter -24.9%, Rab9 promoter act -4.4% and NPC1 prom act 3.8%.
CS(=O)(=O)c1ccc2nc(NC(=O)CS(=O)(=O)Cc3ccccc3)sc2c1 was read as ELG1 genotoxic 0.9%, KinaseGlo FLuc 7.1%, FLuc counter 16.9µM*, Rab9 promoter act 10.6%, SMN2 splice up -5.9% and NPC1 prom act 1.0%.
CCOC(=O)c1ccc(NC(=O)CC2Nc3cc(C)c(C)cc3NC2=O)cc1 (stereo unspecified) was read as FLuc counter -3.5% and SMN2 splice up -11.5%.
`CCCCN1C(=O)C(O)(c2c[nH]c3ccccc23)c2cc(Br)ccc21` (stereo unspecified) gave FLuc counter -9.7% and SMN2 splice up 7.7%.
For CCOc1ccc2nc(N3CCCC(C(=O)Nc4cc(Cl)c(OC)cc4OC)C3)sc2c1 (stereo unspecified) the results were FLuc counter 2.69µM* and SMN2 splice up inconclusive.
For CCCc1cc(=O)n2[nH]c(-c3cccc(Br)c3)cc2n1 the results were ELG1 genotoxic inconclusive, FLuc counter 5.36µM*, Rab9 promoter act inconclusive and NPC1 prom act 2.82µM*.
For CC1CCN(c2ccc(-c3cccc(NC(=O)C(F)(F)F)c3)nn2)CC1 the results were ELG1 genotoxic 0.13µM*, FLuc counter 0.239µM*, Rab9 promoter act 0.316µM* and NPC1 prom act inconclusive.
`O=C(NCNC(=O)c1ccccc1)c1ccccc1` gave ELG1 genotoxic 0.7%, KinaseGlo FLuc -3.5%, FLuc counter 6.6%, Rab9 promoter act -2.6%, SMN2 splice up -2.3% and NPC1 prom act 5.4%.
CCCN1C(=O)S/C(=C\c2ccc(N3CCOCC3)cc2C)C1=O was read as ELG1 genotoxic inconclusive, KinaseGlo FLuc -2.4%, FLuc counter 5.36µM*, Rab9 promoter act 2.24µM*, SMN2 splice up 3.9% and NPC1 prom act 2µM*.
